# PubChem BioAssay (NCATS)
# Values without a mark were called inactive. Results filed as inconclusive are left out. Active and inactive are the calls of the source. Unless noted, calls follow the shape of the dose curve; as a rule, active = well fitted curve in the direction sought with a large enough effect; inconclusive = small, poorly fitted or top-dose-only effect, or another doubt; inactive = no such curve, though single readings can be large; an effect the other way counts as inactive or inconclusive.
# Columns and labels:
# [1] = target: Lysosomal acid glucosylceramidase (Homo sapiens) (UniProt P04062); test: Glucocerebrosidase-p2 (AID 348; in the data active = potency below about 10 µM; also: potency is read from the fitted curve at half-maximal effect); conditions: purified GBA, blue fluorogenic substrate, 40 min
# Lysosomal acid glucosylceramidase (Homo sapiens), sequence (P04062 whole entry, looked up): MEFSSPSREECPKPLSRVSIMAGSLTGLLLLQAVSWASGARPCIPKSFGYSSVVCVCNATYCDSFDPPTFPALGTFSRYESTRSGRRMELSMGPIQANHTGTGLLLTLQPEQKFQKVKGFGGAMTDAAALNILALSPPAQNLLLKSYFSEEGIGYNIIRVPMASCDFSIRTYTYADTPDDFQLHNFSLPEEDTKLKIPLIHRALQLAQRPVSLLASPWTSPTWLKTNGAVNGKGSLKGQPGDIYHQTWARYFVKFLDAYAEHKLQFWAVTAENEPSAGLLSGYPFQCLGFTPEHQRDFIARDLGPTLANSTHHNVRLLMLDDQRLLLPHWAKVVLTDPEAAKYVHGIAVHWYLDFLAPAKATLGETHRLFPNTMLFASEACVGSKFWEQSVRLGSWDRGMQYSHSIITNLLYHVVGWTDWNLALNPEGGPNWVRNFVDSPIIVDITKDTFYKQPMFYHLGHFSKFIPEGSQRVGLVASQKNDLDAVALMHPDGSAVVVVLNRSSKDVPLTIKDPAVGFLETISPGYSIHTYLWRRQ
# In short: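 Normal human glucocerebrosidase (0.2 nM) with blue fluorogenic substrate (80 uM final) in citrate/phosphate pH 5.9 with 10mM sodium taurocholate, 0.01% tween-20; 40 min RT, NaOH/glycine stop; fluorescence Ex 365/Em 440; AC50 from a titration from 0.6 nM upwards.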
# [2] = target: Cytochrome P450 1A2 (Homo sapiens) (UniProt P05177); test: p450-cyp1a2 (AID 410; calls by dose curve; also: potency is read from the fitted curve at half-maximal effect;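 as to activity change, negative = inhibition: -100% = full effect of reference inhibitor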); conditions: recombinant CYP1A2, luciferin-ME demethylation, luminescence; series mostly up to 57 µM
# Cytochrome P450 1A2 (Homo sapiens), sequence (P05177 whole entry, looked up): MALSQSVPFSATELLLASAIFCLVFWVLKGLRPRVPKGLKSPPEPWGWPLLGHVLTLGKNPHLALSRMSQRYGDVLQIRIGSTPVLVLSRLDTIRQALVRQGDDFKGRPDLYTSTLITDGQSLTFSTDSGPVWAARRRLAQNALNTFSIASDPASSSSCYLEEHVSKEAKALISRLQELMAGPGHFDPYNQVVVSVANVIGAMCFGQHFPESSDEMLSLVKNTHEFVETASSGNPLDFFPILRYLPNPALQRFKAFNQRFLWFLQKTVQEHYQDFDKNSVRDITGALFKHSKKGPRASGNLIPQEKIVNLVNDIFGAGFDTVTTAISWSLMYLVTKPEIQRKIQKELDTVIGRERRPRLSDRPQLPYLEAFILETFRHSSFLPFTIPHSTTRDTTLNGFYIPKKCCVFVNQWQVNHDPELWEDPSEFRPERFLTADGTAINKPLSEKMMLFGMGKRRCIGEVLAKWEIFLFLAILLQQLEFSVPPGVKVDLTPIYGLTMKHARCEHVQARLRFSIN
# In short: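 20nM CYP1A2, 100uM Luciferin-ME (=Km), 100mM KPO4; cpd 10 min RT; +NADPH regen, 60 min RT; stop/detect 20 min; luminescence. Normalized to furafylline 57 uM = full inhibition.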
# [3] = target: Glucocorticoid receptor (Homo sapiens) (UniProt P04150); test: GR-GFP Redistribution (AID 450;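 active = compounds whose dose series gives a full or clear partial fitted curve of increased nuclear translocation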; also: potency is read from the fitted curve at half-maximal effect); conditions: U2OS GR-GFP nuclear translocation, laser cytometry, 2 h
# Glucocorticoid receptor (Homo sapiens), sequence (P04150 whole entry, looked up, the tested form may be a part): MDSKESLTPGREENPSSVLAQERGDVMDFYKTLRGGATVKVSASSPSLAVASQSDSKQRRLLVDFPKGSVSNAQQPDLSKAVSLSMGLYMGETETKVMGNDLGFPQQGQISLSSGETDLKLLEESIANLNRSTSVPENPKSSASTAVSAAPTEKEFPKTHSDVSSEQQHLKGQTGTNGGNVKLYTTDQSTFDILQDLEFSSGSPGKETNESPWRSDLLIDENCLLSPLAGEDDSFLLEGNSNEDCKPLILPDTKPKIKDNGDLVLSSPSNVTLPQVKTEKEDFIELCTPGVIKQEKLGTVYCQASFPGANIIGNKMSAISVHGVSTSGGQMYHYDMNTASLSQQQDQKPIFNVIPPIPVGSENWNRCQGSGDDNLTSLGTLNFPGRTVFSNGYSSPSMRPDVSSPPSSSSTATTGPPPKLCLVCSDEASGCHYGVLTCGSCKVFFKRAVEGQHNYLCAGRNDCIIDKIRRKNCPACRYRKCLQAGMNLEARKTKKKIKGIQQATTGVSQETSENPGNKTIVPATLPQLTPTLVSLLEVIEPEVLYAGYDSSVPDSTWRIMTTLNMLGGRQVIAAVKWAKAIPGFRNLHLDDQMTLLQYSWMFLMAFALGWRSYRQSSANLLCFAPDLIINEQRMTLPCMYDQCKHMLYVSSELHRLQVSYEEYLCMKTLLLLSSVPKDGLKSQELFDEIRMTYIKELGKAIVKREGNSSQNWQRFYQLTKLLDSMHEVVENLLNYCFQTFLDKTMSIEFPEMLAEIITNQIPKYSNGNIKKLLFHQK
# [4] = target: Glucocorticoid receptor (Homo sapiens) (UniProt P04150); test: GR-EFC Redistribution (AID 451; calls by dose curve; also: potency is read from the fitted curve at half-maximal effect); conditions: CHO-K1 GR-EFC translocation, beta-gal luminescence, 2 h
# In short: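 CHO-K1 cells stably expressing nuclear-localized β-gal enzyme acceptor and GR fused C-terminally to the enzyme donor fragment; ligand-driven nuclear translocation restores β-gal by complementation. Compounds titrated up to 46 uM final, 2 h at 37 °C; luminescence read.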
# [5] = target: Mitogen-activated protein kinase 10 (Mus musculus) (UniProt Q61831); test: JNK3 AlphaScreen Assay (AID 530; active = well fitted curve in either direction with a large enough effect, not every such curve was filed as active;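 also: kinase came from lysate of stimulated human HepG2 cells; signal reports phosphorylation of biotinylated GST-cJun 1-79 at Ser73 with 10 µM ATP; % is scaled to controls: 0 for no effect and ±100 for the full control effect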); conditions: JNK3 lysate, c-Jun phosphorylation; series mostly up to 57.1 µM
# In short: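 Biotinylated GST-cJun(1-79) served as substrate for JNK3 in HepG2 lysates stimulated with IL-1beta and TNF-alpha. ATP was 10 uM final, pH 7.6. Ser73 phosphorylation was quantified by AlphaScreen (680 nm excitation).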
# [6] = target: 3',5'-cyclic-AMP phosphodiesterase 4B (Homo sapiens) (UniProt Q07343); test: qHTS Assay for Inhibitors of PDE-IV (AID 607; active = well fitted activation curve with a large enough effect in the main read-out, with a control signal flat, not every such curve was filed as active; also: % of control where 0% means no effect); conditions: HEK293 ACTOne CNG channel cells, membrane potential fluorescence; series mostly up to 22.9 µM
# 3',5'-cyclic-AMP phosphodiesterase 4B (Homo sapiens), sequence (Q07343 whole entry, looked up): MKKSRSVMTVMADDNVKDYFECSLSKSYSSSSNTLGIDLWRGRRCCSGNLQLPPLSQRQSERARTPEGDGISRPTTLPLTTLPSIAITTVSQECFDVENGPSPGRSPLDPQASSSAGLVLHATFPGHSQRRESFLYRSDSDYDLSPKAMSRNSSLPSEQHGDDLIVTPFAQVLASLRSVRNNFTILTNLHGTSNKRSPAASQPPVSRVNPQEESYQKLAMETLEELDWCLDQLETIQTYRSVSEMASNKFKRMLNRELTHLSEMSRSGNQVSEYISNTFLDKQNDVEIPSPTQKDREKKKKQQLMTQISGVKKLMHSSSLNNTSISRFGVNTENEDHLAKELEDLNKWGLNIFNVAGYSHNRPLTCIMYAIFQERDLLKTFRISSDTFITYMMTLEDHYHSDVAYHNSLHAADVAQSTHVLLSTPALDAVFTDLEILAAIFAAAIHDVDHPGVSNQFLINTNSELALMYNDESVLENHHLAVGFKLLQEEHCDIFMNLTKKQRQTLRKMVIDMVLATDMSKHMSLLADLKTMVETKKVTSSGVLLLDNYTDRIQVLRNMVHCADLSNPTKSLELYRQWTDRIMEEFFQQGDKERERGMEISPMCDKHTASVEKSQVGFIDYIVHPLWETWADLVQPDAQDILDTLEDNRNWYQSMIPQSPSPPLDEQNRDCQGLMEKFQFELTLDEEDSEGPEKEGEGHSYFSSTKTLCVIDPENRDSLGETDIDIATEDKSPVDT
# In short: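 Live HEK293 cells with a modified cyclic nucleotide-gated (CNG) channel report intracellular cAMP via membrane-potential dye fluorescence (ex 535/em 590 nm). Endogenous PDE-IV was targeted. Compounds were tested at up to 22.9 uM final; RO 20-1724 100 uM served as control.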
# [7] = target: Cytochrome P450 3A4 (Homo sapiens) (UniProt P08684); test: qHTS Assay for Activators of Cytochrome P450 3A4 (AID 885); conditions: recombinant CYP3A4, Luciferin-PPXE luminescence, 60 min; series mostly up to 57.1 µM; also: nearly all actives have a fitted effect of over 65% in size; also: potency is read from the fitted curve at half-maximal effect
# In short: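 Using 20nM recombinant human CYP3A4 in potassium phosphate (200mM), substrate Luciferin-PPXE at 25uM, luminescent luciferin detection followed a 60-min RT NADPH reaction; data scaled to 57 uM ketoconazole.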
# [8] = target: Dual specificity protein kinase CLK4 (Homo sapiens) (UniProt Q9HAZ1); test: qHTS Assay for Inhibitors of CDC-like Kinase 4 (Kinase-Glo Assay) (AID 1770); conditions: recombinant Clk4, Kinase-Glo ATP depletion luminescence; series mostly up to 66.7 µM; also: nearly all actives have a fitted effect of over 65% in size; also: potency is read from the fitted curve at half-maximal effect
# Dual specificity protein kinase CLK4 (Homo sapiens), sequence (Q9HAZ1 whole entry, looked up): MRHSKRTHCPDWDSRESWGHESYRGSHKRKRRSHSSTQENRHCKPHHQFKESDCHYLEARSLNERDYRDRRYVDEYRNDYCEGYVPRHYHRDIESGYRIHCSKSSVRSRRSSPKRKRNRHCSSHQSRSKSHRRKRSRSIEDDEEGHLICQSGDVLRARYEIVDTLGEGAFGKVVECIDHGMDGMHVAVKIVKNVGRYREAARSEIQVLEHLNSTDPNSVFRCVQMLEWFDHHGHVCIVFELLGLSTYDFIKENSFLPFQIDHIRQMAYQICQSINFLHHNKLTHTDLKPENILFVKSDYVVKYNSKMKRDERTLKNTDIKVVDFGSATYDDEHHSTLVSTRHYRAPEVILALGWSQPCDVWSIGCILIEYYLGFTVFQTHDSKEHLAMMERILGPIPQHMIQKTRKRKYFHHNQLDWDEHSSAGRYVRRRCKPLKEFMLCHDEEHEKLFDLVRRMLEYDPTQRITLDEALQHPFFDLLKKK
# In short: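 Recombinant human Clk4 (25 nM) phosphorylated RS repeat peptide (100 uM) with 1 uM ATP in Tris pH 7.5/MgCl2/EGTA/DTT/Triton buffer for 4.5 h at room temperature. Residual ATP was quantified by Kinase-Glo luciferase luminescence.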
# [9] = target: Ubiquitin carboxyl-terminal hydrolase 1 (Homo sapiens) (UniProt O94782); test: Inhibitors of USP1/UAF1: Pilot qHTS (AID 504865); conditions: purified USP1/UAF1, Ub-rhodamine cleavage fluorescence; series mostly up to 54.9 µM;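 also: rhodamine fluorescence freed from ubiquitin-rhodamine substrate followed over time; top concentration of the series differs between compounds; % is scaled to controls: 0 for no effect and ±100 for the full control effect; nearly all actives have a fitted effect of over 35% in size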
# In short: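 USP1/UAF1 complex (1nM) preincubated with compound 15 min at room temperature, then Ub-Rho substrate (150nM final) added. Fluorescence read kinetically at 480/540 nm, 6 reads every 60 seconds. Buffer: 50mM HEPES pH 7.8, 0.5mM EDTA, 0.1 mg/ml BSA, 1mM TCEP, 0.01% Tween-20.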
# [10] = Primary qHTS for small molecule stabilizers of the endoplasmic reticulum resident proteome: Secreted ER Calcium Modulated Protein (SERCaMP) assay (AID 1508630); conditions: SH-SY5Y GLuc-SERCaMP (Gaussia luciferase released on ER calcium loss) secretion, thapsigargin, luminescence; series mostly up to 38.4 µM; also: % is scaled to controls: 0 for no effect and ±100 for the full control effect
# In short: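 The SH-SY5Y reporter protocol was run at 3 concentrations up to 38.3 uM (primary) or 11 concentrations (follow-up): 16 h compound, 100 nM thapsigargin for 4 h, then extracellular luciferase luminescence.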
# [11] = target: Rap guanine nucleotide exchange factor 3 (Homo sapiens) (UniProt O95398); test: Confirmatory qHTS for agonist of cAMP-regulated guanine nucleotide exchange factor 3 (EPAC1) (AID 1645881); conditions: EPAC1 Rap1B BODIPY-GDP exchange fluorescence; series mostly up to 154 µM;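 also: EPAC1 catalysed release of BODIPY-GDP from Rap1B seen as fluorescence loss; 100% = effect of cAMP agonist control; nearly all actives have a fitted effect of over 75% in size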
# Rap guanine nucleotide exchange factor 3 (Homo sapiens), sequence (O95398 whole entry, looked up): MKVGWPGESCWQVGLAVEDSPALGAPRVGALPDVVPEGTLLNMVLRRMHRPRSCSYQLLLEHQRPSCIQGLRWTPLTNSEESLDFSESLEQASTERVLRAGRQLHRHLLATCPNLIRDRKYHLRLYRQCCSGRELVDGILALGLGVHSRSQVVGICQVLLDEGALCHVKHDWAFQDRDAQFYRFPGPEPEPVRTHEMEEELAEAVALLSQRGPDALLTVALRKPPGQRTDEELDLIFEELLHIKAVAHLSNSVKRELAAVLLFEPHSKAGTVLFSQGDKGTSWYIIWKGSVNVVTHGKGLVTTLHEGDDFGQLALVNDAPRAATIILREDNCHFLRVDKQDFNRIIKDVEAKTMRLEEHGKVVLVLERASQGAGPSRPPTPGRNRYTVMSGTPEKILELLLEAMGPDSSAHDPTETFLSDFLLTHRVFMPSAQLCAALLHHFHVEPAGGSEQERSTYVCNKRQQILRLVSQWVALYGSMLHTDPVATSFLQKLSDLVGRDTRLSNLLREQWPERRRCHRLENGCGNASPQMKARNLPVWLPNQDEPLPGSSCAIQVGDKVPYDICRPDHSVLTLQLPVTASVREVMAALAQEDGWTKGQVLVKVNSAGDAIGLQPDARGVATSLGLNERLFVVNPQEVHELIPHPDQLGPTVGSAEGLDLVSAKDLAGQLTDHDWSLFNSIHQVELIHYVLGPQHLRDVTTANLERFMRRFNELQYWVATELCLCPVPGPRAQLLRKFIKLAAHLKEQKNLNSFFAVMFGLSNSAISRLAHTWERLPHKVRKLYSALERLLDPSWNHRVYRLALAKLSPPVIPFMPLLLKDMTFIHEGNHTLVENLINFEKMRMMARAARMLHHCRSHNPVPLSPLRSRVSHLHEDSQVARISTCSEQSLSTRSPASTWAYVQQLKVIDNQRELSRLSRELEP
# [12] = target: Rap guanine nucleotide exchange factor 4 (Homo sapiens) (UniProt Q8WZA2); test: Confirmatory qHTS for agonist of cAMP-regulated guanine nucleotide exchange factor 4 (EPAC2) (AID 1645884); conditions: EPAC2 GEF activity, Rap1B-BODIPY-GDP fluorescence; series mostly up to 154 µM;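 also: nucleotide exchange releases bodipy-GDP from Rap1 and this lowers its fluorescence; % is scaled to controls: 0 for no effect and ±100 for the full control effect; nearly all actives have a fitted effect of over 65% in size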
# Rap guanine nucleotide exchange factor 4 (Homo sapiens), sequence (Q8WZA2 whole entry, looked up): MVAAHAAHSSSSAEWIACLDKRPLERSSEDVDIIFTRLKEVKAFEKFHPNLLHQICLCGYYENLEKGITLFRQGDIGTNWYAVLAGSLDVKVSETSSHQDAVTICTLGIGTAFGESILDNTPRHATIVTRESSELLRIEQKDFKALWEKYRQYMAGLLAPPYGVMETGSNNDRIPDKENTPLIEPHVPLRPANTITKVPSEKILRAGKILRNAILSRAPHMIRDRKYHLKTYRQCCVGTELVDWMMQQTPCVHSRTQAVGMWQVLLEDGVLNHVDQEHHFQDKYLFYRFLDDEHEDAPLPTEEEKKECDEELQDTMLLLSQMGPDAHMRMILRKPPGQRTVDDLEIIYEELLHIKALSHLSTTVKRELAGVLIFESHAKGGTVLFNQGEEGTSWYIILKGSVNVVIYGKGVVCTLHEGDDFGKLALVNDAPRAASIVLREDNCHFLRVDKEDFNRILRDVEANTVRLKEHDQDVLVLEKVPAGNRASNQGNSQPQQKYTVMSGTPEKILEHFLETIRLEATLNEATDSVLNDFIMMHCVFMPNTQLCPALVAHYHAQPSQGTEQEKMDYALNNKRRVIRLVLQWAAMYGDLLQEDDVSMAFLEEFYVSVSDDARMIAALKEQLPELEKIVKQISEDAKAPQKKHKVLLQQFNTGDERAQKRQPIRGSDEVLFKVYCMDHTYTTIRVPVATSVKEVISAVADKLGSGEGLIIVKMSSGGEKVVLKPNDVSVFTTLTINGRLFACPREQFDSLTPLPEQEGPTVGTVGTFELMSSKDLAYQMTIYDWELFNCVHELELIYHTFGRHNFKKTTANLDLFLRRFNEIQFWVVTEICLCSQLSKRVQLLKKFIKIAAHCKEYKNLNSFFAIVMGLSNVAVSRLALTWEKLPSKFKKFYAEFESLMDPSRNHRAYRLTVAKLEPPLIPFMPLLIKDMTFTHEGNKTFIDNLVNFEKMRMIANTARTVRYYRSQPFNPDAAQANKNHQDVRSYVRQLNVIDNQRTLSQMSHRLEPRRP
# [13] = target: Rap guanine nucleotide exchange factor 4 (Homo sapiens) (UniProt Q8WZA2); test: Confirmatory qHTS for antagonist of cAMP-regulated guanine nucleotide exchange factor 4 (EPAC2) (AID 1645885); conditions: EPAC2 Rap1B-BODIPY-GDP exchange fluorescence, biochemical; series mostly up to 114 µM; also: nearly all actives have a fitted effect of over 25% in size; also: potency is read from the fitted curve at half-maximal effect
# [14] = NFAT Signaling Pathway (AID 444; active = well fitted curve in either direction with a large enough effect, not every such curve was filed as active;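 also: carbachol stimulus at about its EC50 of 1 µM final; % is scaled to controls: 0 for no effect and ±100 for the full control effect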); conditions: Jurkat NFAT-bla M1, carbachol, beta-lactamase ratio, 5 h; at 7.69 µM (top of the series) unless noted
# In short: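 Jurkat cells carrying an NFAT-driven β-lactamase reporter and co-transfected muscarinic M1 receptor were treated with compound plus carbachol (1 uM final, an EC50 level) for 5 h at 37 °C. CCF4 loading followed for 1 h at RT; 460/530 nm ratio gave %activity.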
# [15] = Stat Signaling Pathway (AID 446; active = well fitted curve in either direction with a large enough effect, not every such curve was filed as active;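 also: ME-180 cervical cancer cells given 40 pM IL-6 alongside compound; SIE-controlled beta-lactamase reporter measured as 460/530 nm FRET emission ratio; % is scaled to controls: 0 for no effect and ±100 for the full control effect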); conditions: ME-180 SIE beta-lactamase reporter, IL-6 stimulated, 5 h; at 7.69 µM (top of the series) unless noted
# In short: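 Overnight-plated ME-180 cells bearing a STAT Inducible Element beta-lactamase reporter; 5 h co-exposure to compound and 40 pM IL-6; values normalized to 300 pM IL-6 and 125 nM JAK inhibitor controls.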
# [16] = target: Rap guanine nucleotide exchange factor 3 (Homo sapiens) (UniProt O95398); test: Confirmatory qHTS for antagonist of cAMP-regulated guanine nucleotide exchange factor 3 (EPAC1) (AID 1645880); conditions: EPAC1 Rap1B-BODIPY-GDP exchange, fluorescence; series mostly up to 115 µM;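 also: plate controls were DMSO only for no effect and full effect of the ATA control for full effect; nearly all actives have a fitted effect of over 55% in size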
# In short: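 Released BODIPY-GDP fluoresces less than Rap1-bound BODIPY-GDP; the signal is followed at 480/540 nm at 5-min intervals over 30 min, after 5 min at room temperature. Reactions contain 100 nM EPAC1, 250 nM RAP1B-BODIPY-GDP and 50 uM GDP; results are normalized to ATA and DMSO.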
# [17] = AP1 Signaling Pathway (AID 357; active = well fitted curve in either direction with a large enough effect, not every such curve was filed as active; also: % is scaled to controls: 0 for no effect and ±100 for the full control effect); conditions: ME-180 (cervical carcinoma) AP-1-bla reporter, EGF-induced, beta-lactamase ratio, 5 h; at 7.69 µM (top of the series) unless noted
# In short: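 AP-1-bla ME-180 cells with beta-lactamase reporter under AP-1 response element, stimulated with EC50 EGF; compounds titrated, 5 hours at 37 degrees Celsius. CCF4 read at 460/530 nm ratio; positive and negative modulators judged by AC50.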
# [18] = target: Dual specificity protein kinase CLK4 (Homo sapiens) (UniProt Q9HAZ1); test: qHTS Assay for Inhibitors of CDC-like Kinase 4 (ADP-FP Assay) (AID 1795); conditions: Transcreener ADP fluorescence polarization; series mostly up to 50 µM; also: nearly all actives have a fitted effect of over 60% in size; also: potency is read from the fitted curve at half-maximal effect
# In short: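 Recombinant human Clk4 (6.25 nM) phosphorylated RS repeat peptide (100 uM) with 1 uM ATP in Tris pH 7.5/MgCl2/EGTA/DTT/Triton buffer for one hour. ADP was quantified by Transcreener competitive fluorescence polarization against an ADP calibration curve.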
# [19] = target: Cytochrome P450 3A4 (Homo sapiens) (UniProt P08684); test: qHTS Assay for Inhibitors and Substrates of Cytochrome P450 3A4 (AID 884); conditions: recombinant CYP3A4, Luciferin-PPXE luminescence; series mostly up to 57.1 µM; also: nearly all actives have a fitted effect of over 50% in size; also: potency is read from the fitted curve at half-maximal effect
# In short: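 Luminescent readout of luciferin produced by CYP3A4 (20 nM) dealkylation of Luciferin-PPXE, 25 uM (its KM). NADPH-driven reaction ran 60 min at RT after 10 min compound preincubation; data scaled to 57 uM ketoconazole as 100% inhibition.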
Compound,Potency [1],Potency [2],Potency [3],Potency [4],Potency [5],Potency [6],Potency [7],Potency [8],Potency [9],outcome [10],Potency [11],Potency [12],Potency [13],"activity change, negative = inhibition [14]","activity, negative = inhibition [15]",Potency [16],"activity change, negative = inhibition [17]",Potency [18],Potency [19]
COc1ccc(-c2nc3cnc(Nc4cccc(OC)c4)nc3n(Cc3cccs3)c2=O)cc1,> 11.4 µM,inactive,> 9.22 µM,> 46 µM,inactive,inactive,inactive,inactive,inactive,inactive,inactive,inactive,44.1 µM (active),,,,,,
c1csc(CNc2ccnc(-c3ccc4c(c3)OCO4)n2)c1,,0.316 µM (active),> 46 µM,> 46 µM,inactive,,inactive,,inactive,inactive,,,inactive,11.2%,-12.2%,inactive,,,
COc1cc(/C=C\c2ccc(OC)cc2OC)cc(OC)c1,,0.794 µM (active),> 46 µM,> 46 µM,,inactive,inactive,,,inactive,inactive,inactive,,,,inactive,,,
COc1cccc(-c2nc(NCc3ccc(OC)cc3OC)c3ccccc3n2)c1,,,> 46 µM,> 46 µM,inactive,,,inactive,,inactive,inactive,inactive,,-23.1%,-8.78%,,-5.61%,inactive,
COc1ccc(C(=O)N2CCC3(CCN(Cc4cc(C(F)(F)F)cc(C(F)(F)F)c4)CC3)CC2)cc1,> 11.4 µM,inactive,,> 46 µM,inactive,inactive,inactive,,,inactive,inactive,inactive,35 µM (active),19.2%,-6.24%,,7.47%,,
c1ccc(CNc2ccnc(-c3ccc4c(c3)OCO4)n2)cc1,,0.398 µM (active),> 46 µM,> 46 µM,inactive,,inactive,,,inactive,,,inactive,15.5%,-18.3%,inactive,-19.4%,,0.794 µM (active)
COC(=O)N1CCC2(CC1)CCN(c1cccc(-c3ccccc3)c1)CC2,> 11.4 µM,inactive,,> 46 µM,inactive,inactive,,,,inactive,inactive,inactive,,,13%,inactive,-18.3%,,inactive
COc1cccc(Cn2c(=O)c(-c3cccs3)nc3cnc(Nc4cccc(OC)c4)nc32)c1,> 11.4 µM,2.51 µM (active),> 9.22 µM,> 46 µM,inactive,,inactive,,,inactive,,,inactive,,26.3%,inactive,-17.2%,,
COc1ccc(Oc2ncc3ncc(=O)n(Cc4ccc(F)cc4)c3n2)cc1,> 11.4 µM,,> 9.22 µM,> 46 µM,inactive,,,,,inactive,inactive,,,-10.2%,-0.377%,inactive,-18.4%,,
CN(C)c1ncnc2ccc(-c3ccccc3C(F)(F)F)cc12,> 11.4 µM,0.631 µM (active),> 46 µM,> 46 µM,inactive,,inactive,,inactive,inactive,inactive,inactive,44.1 µM (active),20.6%,-12.7%,,0.8%,,
COc1ccc(CNc2ncncc2-c2c(C)noc2C)c(OC)c1,> 11.4 µM,25.1 µM (active),> 46 µM,> 46 µM,inactive,inactive,inactive,inactive,inactive,inactive,,,,9.48%,2.92%,,-10.6%,inactive,1.26 µM (active)
CN(C)c1ncc2nc(-c3ccc(Cl)cc3)c(=O)n(C[C@H]3CCCO3)c2n1,> 11.4 µM,3.98 µM (active),> 9.22 µM,> 46 µM,inactive,inactive,,inactive,inactive,inactive,,,,21.9%,11.6%,,9.11%,inactive,
CNc1nc(-c2cccnc2)nc2ccccc12,> 11.4 µM,0.1 µM (active),> 46 µM,> 46 µM,inactive,inactive,inactive,4.47 µM (active),inactive,inactive,,,,2.11%,-3.74%,,14.7%,3.98 µM (active),6.31 µM (active)
Cc1cnc(CNc2cc(-c3ccccc3C(F)(F)F)ncn2)cn1,> 11.4 µM,25.1 µM (active),> 46 µM,> 46 µM,inactive,inactive,6.31 µM (active),inactive,inactive,inactive,,,,10.7%,8.02%,,3.5%,inactive,inactive
c1ccc(CNc2ncncc2-c2cccnc2)cc1,> 11.4 µM,2.51 µM (active),> 46 µM,> 46 µM,inactive,inactive,inactive,inactive,inactive,inactive,,,,-2.51%,-3.91%,,1.26%,inactive,1.26 µM (active)
